Source: PubChem (National Center for Advancing Translational Sciences (NCATS))
Rows were chosen to be rich in hits. Some 2.4% of all compounds tested hit in one or more screens of this group.
Hsp90 Hop PPI: qHTS Assay for Disrupters of an Hsp90 Co-Chaperone Interaction; Hsp90 C-terminal peptide / TPR2A (Hop) interaction, human; AlphaScreen TPR2A-His6 binding biotin-Hsp90 C-terminal peptide; Potency, µM (titrated, usually from 57 µM); 0.44% of 71,000 active; AID 595, 2007; active = well fitted curve in either direction with a large enough effect; inconclusive = small, poorly fitted or top-dose-only effect, or another doubt
BRCT inh green: qHTS Assay for Inhibitors of BRCT-Phosphoprotein Interaction (Green Fluorophore); Breast cancer type 1 susceptibility protein (Homo sapiens), P38398; BRCA1 BRCT-phosphopeptide binding, green fluorescence polarization; Potency, µM (doses to about 76.9 µM), actives largely listed as inhibitors; 0.05% of 75,000 active; AID 875, 2007
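Fluorescence polarization: His-tagged BRCT (~35 kDa BRCA1 C-terminus, 250 nM) bound to 100 nM fluorescein-labeled phosphorylated 10-aa BACH1 peptide, pH 7.3 phosphate buffer with DTT and Tween 20. Compounds incubated 12 min at room temperature; inhibition read as lowered polarization.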
Tau filament bind: qHTS Assay for Tau Filament Binding; 2% of 71,000 active; Microtubule-associated protein tau (Homo sapiens), P10636; recombinant tau filaments, thioflavin S fluorescence, 15 h; filaments grown with octadecylsulfate alongside compound; Potency, µM (highest dose often 57.1 µM);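 also: actives lower thioflavin S fluorescence by blocking filaments or displacing dye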
Target sequence (P10636 whole entry, looked up): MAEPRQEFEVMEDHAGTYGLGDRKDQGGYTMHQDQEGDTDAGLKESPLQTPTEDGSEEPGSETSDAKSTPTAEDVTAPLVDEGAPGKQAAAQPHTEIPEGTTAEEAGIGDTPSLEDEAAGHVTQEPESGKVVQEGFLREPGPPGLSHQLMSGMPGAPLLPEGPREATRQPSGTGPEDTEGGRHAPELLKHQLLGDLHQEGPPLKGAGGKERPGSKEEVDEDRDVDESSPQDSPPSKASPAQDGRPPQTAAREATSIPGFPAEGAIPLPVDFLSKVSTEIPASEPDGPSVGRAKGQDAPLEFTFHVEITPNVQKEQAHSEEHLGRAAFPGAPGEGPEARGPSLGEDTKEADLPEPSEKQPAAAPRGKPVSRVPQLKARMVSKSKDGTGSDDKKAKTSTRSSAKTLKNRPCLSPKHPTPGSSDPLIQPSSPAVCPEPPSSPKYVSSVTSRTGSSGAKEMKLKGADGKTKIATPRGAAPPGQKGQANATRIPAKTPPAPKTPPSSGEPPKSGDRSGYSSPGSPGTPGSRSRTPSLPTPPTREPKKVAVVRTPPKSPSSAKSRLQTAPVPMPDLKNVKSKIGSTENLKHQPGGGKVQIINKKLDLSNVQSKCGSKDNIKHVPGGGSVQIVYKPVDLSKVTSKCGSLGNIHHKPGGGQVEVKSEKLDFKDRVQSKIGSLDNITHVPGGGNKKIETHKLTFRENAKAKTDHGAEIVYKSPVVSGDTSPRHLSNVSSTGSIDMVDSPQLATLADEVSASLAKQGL
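Thioflavine S fluorescence (ex 450, em 510 nm) reports filaments formed from 1 uM human tau plus 30 uM ODS over 15 h at 37 C (10 mM HEPES pH 7.4, 100 mM NaCl, 5 mM DTT); compounds displacing dye or blocking filaments lower signal.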
DNA Pol III inh: qHTS Assay for Inhibitors of DNA Polymerase III Holoenzyme System. reconstituted DNA polymerase III holoenzyme replication, biochemical. 0.25% of 71,000 active. Potency, µM (titrated, usually from 57.1 µM)
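Reconstituted *E. coli* holoenzyme (0.35 nM Pol III, 1 nM beta, 154 nM SSB, 2 nM primase) was preincubated with compound for 15 min at RT. Synthesis on 1.4 nM ssM13Gori ran 35 min, then was stopped with PicoGreen/EDTA and read as dsDNA fluorescence.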
YjeE inh: qHTS Assay for Inhibitors of YjeE | 0.05% of 71,000 active | purified YjeE enzyme, qHTS inhibition assay | tRNA threonylcarbamoyladenosine biosynthesis protein TsaE (Escherichia coli (strain … | Potency, µM | AID 605, 2007
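Fluorescence polarization of a BODIPY Texas Red–ADP probe (2 uM) bound to purified YjeE (10 uM) was read after 15 min room-temperature incubation with compounds. Loss of polarization marks inhibitors; ADP serves as titrated control.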
BRCT PPI red: qHTS Assay for Inhibitors of BRCT-Phosphoprotein Interaction (Red Fluorophore). Breast cancer type 1 susceptibility protein (Homo sapiens), P38398. BRCT-phosphopeptide binding, red fluorescence polarization. Potency, µM (doses to about 76.9 µM), actives largely listed as inhibitors. 0.03% of 75,000 active
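Rhodamine-labelled pBACH1 10-mer (100 nM) bound to BRCT domain (100 nM) at pH 7.3; compounds incubated 12 min room temperature, polarization read. Free peptide defines full inhibition; unlabelled decapeptide titrated as control.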
Each line names hits and unclear results; the compound was inactive in the other large screens; ! = not active in a repeat. Unless noted, calls follow the shape of the dose curve; as a rule, active = well fitted curve in the direction sought with a large enough effect; inconclusive = small, poorly fitted or top-dose-only effect, or another doubt; inactive = no such curve, though single readings can be large; an effect the other way counts as inactive or inconclusive.

COc1ccc2c(c1)Cc1cc(N=[N+]([O-])c3ccc4c(c3)Cc3cc(OC)ccc3-4)ccc1-2	Tau filament bind 3.2µM
O[C@H](CN1CCN(c2cccc(Cl)c2)CC1)C(c1ccccc1)c1ccccc1	Tau filament bind 40µM!
S=C(c1ccc(N2CCCC2)cc1)N1CCCCC1	Tau filament bind 32µM
CC1=NNC(=S)NCCCN2CCN(CCCNC(=S)NN=C(C)C=NNC(=S)NCCCN3CCN(CCCNC(=S)NN=C1)CC3)CC2	Hsp90 Hop PPI 4µM, Tau filament bind inconclusive
CN1CCN(c2ccc(NC(=O)c3cccc(OCc4ccccc4)c3)cc2)CC1	Tau filament bind 7.9µM
CN(C(=O)c1ccc2c(=O)n3c(nc2c1)CCCCC3)c1ccccc1	none
COc1ccccc1-c1cc(Nc2ccn[nH]2)ncn1	none
Nc1nc(SCc2ccc([N+](=O)[O-])cc2)c2ncn([C@@H]3O[C@@H](CO)[C@@H](O)[C@H]3O)c2n1	none
CCCCCCCCCCCCOCC1CO1 (configuration not stated)	none
Cc1cn([C@H]2C=C[C@H](CO)O2)c(=O)[nH]c1=O	none (no result: BRCT inh green, BRCT PPI red)
COCCNC(=O)c1ccc(-n2c(=O)c(=O)[nH]c3ccccc32)cc1	none (no result: Hsp90 Hop PPI, Tau filament bind, DNA Pol III inh, YjeE inh)
Cc1ccc(-c2cc3c(nn2)-c2ccccc2C3=O)cc1	Tau filament bind 1µM
CC(C)=CCC1(CC=C(C)C)C(=O)C(C(=O)c2ccccc2)=C2OC(C)(C)CCC2(CC=C(C)C)C1=O (configuration not stated)	none (no result: Hsp90 Hop PPI, Tau filament bind, DNA Pol III inh, YjeE inh)
O=C(CCN1CCCCC1)c1csc2ccccc12	none
COc1cc2c3c(c1)/C(=C1/SC(NC(C)=O)=NC1=O)C(=O)N3C(C)(C)C=C2C	Hsp90 Hop PPI 25µM
Cn1c(Sc2ccc(-c3cccnc3)n2C)ccc1-c1cccnc1	none
COc1ccccc1N1CCN(CCn2c(=O)[nH]c3c([nH]c4ccccc43)c2=O)CC1	Tau filament bind 40µM
O=C(O)[C@H]([C@H]1NCCS1)N1C(=O)c2ccccc2C1=O	none
Nc1nn(S(=O)(=O)c2cccc3nsnc23)cc1-c1ccc(Br)cc1	Hsp90 Hop PPI inconclusive, Tau filament bind 16µM
O=C(COC(=O)c1cc(-c2ccco2)nc2ccccc12)NCc1ccc2c(c1)OCO2	Tau filament bind 13µM
COc1cccc(N=Cc2ccc(O)cc2O)c1	Tau filament bind 32µM
CN(C)c1ncc2nc(CCc3ccccc3)c(=O)n(-c3ccccc3)c2n1	Hsp90 Hop PPI 20µM
CC(C)(C)c1cc(O)c(C(C)(C)C)cc1O	Tau filament bind inconclusive
O=[N+]([O-])c1ccc(Cl)cc1Cl	none
N[C@H](Cc1cccc(-c2ccccc2CP(=O)(O)O)c1)C(=O)O	none
O=c1cc(Nc2ccc3c(c2)OCO3)[nH]c(=O)n1-c1ccc(Br)cc1	Tau filament bind 16µM
O=C(CN1CCCC1)NCC12CC3CC(CC(C3)C1)C2	Tau filament bind 32µM
CCCC(=O)Nc1ncnc2c1ncn2[C@@H]1O[C@@H]2COP(=O)(O)O[C@H]2[C@H]1OC(=O)CCC	Tau filament bind 40µM
COc1cc2c(cc1O)CC[C@@H]1[C@@H]2CC[C@@]2(C)[C@H](O)CC[C@H]12	none
Nc1cc(Cl)c(N)c(Cl)c1	none
COc1cccc(-c2cn3nc(C)c(C)nc3n2)c1	Tau filament bind 10µM
Cn1c(=O)c(C(=O)COC(=O)c2cc(-c3ccco3)nc3ccccc23)c(N)n(Cc2ccccc2)c1=O	none (no result: Hsp90 Hop PPI, Tau filament bind, DNA Pol III inh, YjeE inh)
O=C(OCc1cc(=O)n2c(n1)sc1ccccc12)c1ccc2c(=O)n3c(nc2c1)CCC3	Tau filament bind 6.3µM
O=C(O)CCCN1CCCCC1	none
CC(C)C1=CC2=CC[C@H]3[C@@](C)(CCC[C@]3(C)C(=O)O)[C@@H]2CC1	Tau filament bind inconclusive (no result: BRCT inh green, BRCT PPI red)
O=C(O)[C@H]1[C@H](C(=O)O)[C@H](C(=O)O)C[C@@H]1C(=O)O	none
COc1ccc(-n2c(=O)c(-c3cccc(C#N)c3)nc3cnc(N4CCNCC4)nc32)cc1	none
COc1cc(NC(=O)C2CCCN2S(=O)(=O)c2ccc3c(c2)CCC(=O)N3)cc(OC)c1 (configuration not stated)	Hsp90 Hop PPI inconclusive
CC1Cc2ccccc2N1Cc1nc2scc(-c3cccs3)c2c(=O)[nH]1 (configuration not stated)	Tau filament bind 13µM
CCc1ccc2c(c1)[C@]1(C(=O)N2)[C@@H]2C(=O)N(Cc3ccccc3)C(=O)[C@@H]2[C@@H]2CCCN21	Tau filament bind 20µM
c1cc(CSc2ncnc3nc[nH]c23)ccn1	none
Cc1nc2nc(-c3cccs3)cn2nc1C	none
C/C(=C\COc1cc(=O)[nH]c2ccccc12)CC[C@@H](O)C(C)(C)O	Tau filament bind 40µM (no result: BRCT inh green, BRCT PPI red)
CCN(CC)CCNC(=O)Cc1nn(CC)c(=O)c2ccccc12	none
COc1ccc(C(=O)[C@H]2[C@H]3[C@@H](C(=O)[C@@H]4OC[C@H]3O4)[C@H]3C=Cc4ccccc4N32)c(OC)c1	Hsp90 Hop PPI inconclusive (no result: BRCT inh green, BRCT PPI red)
Cc1ccc(CNC(=O)[C@@H]2C[C@H]2[C@@H](NP(=O)(c2ccccc2)c2ccccc2)c2ccccc2)o1	none
COc1cc(OC)c(C2N(c3ccc(Cl)cc3)C(=O)C3CCCN32)cc1OC (configuration not stated)	Tau filament bind 20µM
COc1cc(NC(=O)C2CCCN2C(=O)C2CCC(C)CC2)cc(OC)c1OC (configuration not stated)	none
NS(=O)(=O)c1ccc(N=Nc2cc3ccccc3c(C(=O)O)c2O)cc1	Hsp90 Hop PPI inconclusive, Tau filament bind 1.3µM
CN(C)c1ccc(C2(c3ccc(N(C)C)cc3)OC(=O)c3cc(N(C)C)ccc32)cc1	Hsp90 Hop PPI 2.5µM
COc1ncc2nc(CCc3ccccc3)c(=O)n(-c3ccccc3)c2n1	none
COc1cccc(CNc2ccc(N3CCCCC3)cc2)c1OC	Hsp90 Hop PPI inconclusive, Tau filament bind 7.9µM
O=C(NC1CCN(Cc2ccccc2)CC1)C1CCCN(S(=O)(=O)c2cccc3nonc23)C1 (configuration not stated)	Tau filament bind 16µM
C[C@@]12CCC(=O)C=C1CC[C@H]1[C@H]3CC[C@](O)(C(=O)CO)[C@]3(C)CC[C@@H]12	none (no result: BRCT inh green, BRCT PPI red)
